The source of these data is PubChem BioAssay (Tox21).

Structures are written as SMILES. A number with no mark means an inactive call. Inconclusive results are not listed. The source made the active and inactive calls. Unless noted, calls come from the whole dose curve; as a rule, active = well fitted curve in the direction sought with a large enough effect in the repeat runs; inconclusive = weak or mixed curves; inactive = no such curve, though single readings can be large; an effect the other way counts as inactive or inconclusive.

Test [1] in a line: A CellTox Green Cytotoxicity Assay to monitor cytotoxicity in HepG2 cells - 0 hour (AID 1224882). Note: nearly all actives have a fitted effect of over 35% in size. An outline of the steps:
(§1)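 HepG2 cells, 600/well, preincubated 5 h with CellTox Green dye, then exposed to Tox21 compounds in DMSO at 37 C for up to 40 h. Dead-cell DNA fluorescence read at the indicated time point.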

Test [2] is described as follows: A CellTox Green Cytotoxicity Assay to monitor cytotoxicity in HepG2 cells - 32 hour (AID 1224883). Note: nearly all actives have a fitted effect of over 50% in size. An outline of the steps: as §1
Test [3] can be described thus: A CellTox Green Cytotoxicity Assay to monitor cytotoxicity in HEK293 cells - 8 hour (AID 1224884). Note: nearly all actives have a fitted effect of over 35% in size. An outline of the steps:
(§2)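 HEK293 cells, 600/well, were preincubated 5 hours and then exposed to compounds at 37 C for up to 40 hours. A cell-impermeant cyanine dye staining dead-cell DNA was read by fluorescence at 0, 8, 16, 24, 32 and 40 h time points.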

Test [4] can be described thus: qHTS RealTime-Glo MT Cell Viability Assay in HepG2 cells - 16 hour (AID 1224885). Note: nearly all actives have a fitted effect of over 50% in size. An outline of the steps:
(§3)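 HepG2 suspension premixed with RealTime-Glo reagents is plated at 600 cells per well and left 5 h at 37 C/5% CO2. Compounds in DMSO then go in, and bioluminescence reflecting viable cell number is recorded over 40 h.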

Test [5] can be described thus: qHTS RealTime-Glo MT Cell Viability Assay in HEK293 cells - 24 hour (AID 1224886). Note: top concentration of the series differs between compounds; nearly all actives have a fitted effect of over 50% in size. An outline of the steps: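 Reads taken at 0, 8, 16, 24, 32 and 40 h from the same wells. HEK293 cells (600/well) carried RealTime-Glo reagents from seeding, with compound added after a 5 h settle at 37 C.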
A short description of test [6]: qHTS RealTime-Glo MT Cell Viability Assay in HEK293 cells - 8 hour (AID 1224887). Note: top concentration of the series differs between compounds; nearly all actives have a fitted effect of over 50% in size. An outline of the steps:
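600 cells/well were plated with the nonlytic NanoLuc/prosubstrate reagent, pre-incubated 5 h, then given 23 nL of compound in DMSO. Incubation at 37 C for 40 h, with luminescence from viable-cell-reduced substrate read repeatedly from 0 h.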

Test [7] can be described thus: A CellTox Green Cytotoxicity Assay to monitor cytotoxicity in HEK293 cells - 16 hour (AID 1224888). Note: nearly all actives have a fitted effect of over 35% in size. An outline of the steps:
as §2

Test [8] in a line: qHTS RealTime-Glo MT Cell Viability Assay in HepG2 cells - 0 hour (AID 1224889). Note: nearly all actives have a fitted effect of over 50% in size. An outline of the steps: as §3
The nature of test [9]: A CellTox Green Cytotoxicity Assay to monitor cytotoxicity in HepG2 cells - 8 hour (AID 1224890). Note: nearly all actives have a fitted effect of over 45% in size. An outline of the steps: as §1
Test [10] in a line: qHTS assay to identify small molecule antagonists of the androgen receptor (AR) signaling pathway using the MDA cell line in the presence of 0.5 nM R1881 - cell viability counter screen (AID 1259242). Note: nearly all actives have a fitted effect of over 45% in size. An outline of the steps: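 MDA-kb2 cells (MMTV-luciferase, AR/GR responsive) were treated with compounds plus 0.5 nM R1881 (final) for 16 hr at 37C, 0% CO2. Viability was then read in the same wells as live-cell protease fluorescence (CellTiter-Fluor, 30 min).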

Test [11] concerns the target Estrogen receptor (Homo sapiens) (UniProt P03372). The experiment in a line: qHTS assay to identify small molecule antagonists of the estrogen receptor alpha (ER-alpha) signaling pathway using the BG1 cell line in the presence of 0.1 nM 17-beta-estradiol (AID 1259244). Note: nearly all actives have a fitted effect of over 50% in size. An outline of the steps: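 VM7Luc4E2 cells (endogenous full-length ER-alpha, 4×ERE-luciferase), kept 5 days in phenol red-free, charcoal-stripped FBS medium; 4,000 cells/well. Compounds added with 0.1 nM (final) 17beta-estradiol, 22 hr at 37C; luminescence read with ONE-Glo after 30 min.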

The nature of test [12]: qHTS assay to identify small molecule HDAC inhibitors (AID 1259364). Note: top concentration of the series differs between compounds; nearly all actives have a fitted effect of over 45% in size. An outline of the steps: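 Wild-type HCT-116 cells, plated overnight at 37 C, exposed to compounds 2 hr at 37 C; luminogenic HDAC-Glo substrate then added 30 min at room temperature. Luminescence reports relative endogenous class I/II HDAC activity.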
A short description of test [13]: qHTS assay to identify small molecule HDAC inhibitors - cell viability counter screen (AID 1259365). An outline of the steps:
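HCT-116 (wild type), 1,500 cells/well, overnight 37C/5% CO2; compound in DMSO 2hr; CellTiter-Glo 30min RT; luminescence read.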

Test [14] is described as follows: qHTS assay to identify small molecule agonists of the sonic hedgehog signaling (Shh) pathway - cell viability counter screen (AID 1259366). Note: nearly all actives have a fitted effect of over 50% in size. An outline of the steps:
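CellTiter-Fluor fluorescence read-out, 1 hr at 37C, added after 23hr compound exposure. Cells: 3T3 Gli1-Luc, an NIH/3T3 clone with stably integrated Gli1-Luc reporter, plated 4hr before compound.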

Test [15] is described as follows: qHTS assay to identify small molecule antagonists of the sonic hedgehog signaling (Shh) pathway - cell viability counter screen (AID 1259367). Note: nearly all actives have a fitted effect of over 55% in size. An outline of the steps: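 After a 4 hr settling period, 3T3 Gli1-Luc cells were treated with DMSO-dissolved chemicals and conditioned medium, kept 24 hr at 37C in 5% CO2, and assayed for viability by CellTiter-Fluor fluorescence following 1 hr reagent incubation.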

Test [16] is described as follows: qHTS assay to identify small molecule agonists of the sonic hedgehog signaling (Shh) pathway (AID 1259368; calls by dose curve;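 note: NIH/3T3-derived 3T3Gli1-Luc cells carrying a stable Gli1-driven firefly luciferase reporter; series mostly up to about 92 µM; nearly all actives have a fitted effect of over 15% in size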). An outline of the steps:
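NIH/3T3-derived 3T3Gli1-Luc cells with stably integrated Gli1-driven firefly luciferase, 2,000 cells/well, compounds added after 4 hr. Incubated 24 hr at 37C, 5% CO2; luminescence read after 30 min with luciferase reagent at room temperature.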

A short description of test [17]: qHTS assay to identify small molecule antagonists of the sonic hedgehog signaling (Shh) pathway (AID 1259369; calls by dose curve; note: nearly all actives have a fitted effect of over 45% in size; note: potency is the fitted concentration of half-maximal effect). An outline of the steps: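 NIH/3T3-derived Gli1-Luc reporter cells plated 4 h, dosed with compound, then stimulated with conditioned medium for 24 h at 37 C. Firefly luciferase luminescence read after 30 min with detection reagent at room temperature.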

Test [18] deals with Androgen receptor (Homo sapiens) (UniProt P10275). Put plainly: qHTS assay to identify small molecule antagonists of the androgen receptor (AR) signaling pathway using the MDA cell line in the presence of 0.5 nM R1881 (AID 1259243). Note: nearly all actives have a fitted effect of over 50% in size. An outline of the steps: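 MDA-kb2 cells (MMTV-luciferase, responsive to AR and GR) at 3,000/well, rested 5 h at 37C, 0% CO2, then given compounds plus 0.5 nM R1881 (final) for 16 hr. Luciferase read with ONE-Glo after 30 min at room temperature.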
Chain of Androgen receptor (Homo sapiens) (P10275 whole entry, looked up): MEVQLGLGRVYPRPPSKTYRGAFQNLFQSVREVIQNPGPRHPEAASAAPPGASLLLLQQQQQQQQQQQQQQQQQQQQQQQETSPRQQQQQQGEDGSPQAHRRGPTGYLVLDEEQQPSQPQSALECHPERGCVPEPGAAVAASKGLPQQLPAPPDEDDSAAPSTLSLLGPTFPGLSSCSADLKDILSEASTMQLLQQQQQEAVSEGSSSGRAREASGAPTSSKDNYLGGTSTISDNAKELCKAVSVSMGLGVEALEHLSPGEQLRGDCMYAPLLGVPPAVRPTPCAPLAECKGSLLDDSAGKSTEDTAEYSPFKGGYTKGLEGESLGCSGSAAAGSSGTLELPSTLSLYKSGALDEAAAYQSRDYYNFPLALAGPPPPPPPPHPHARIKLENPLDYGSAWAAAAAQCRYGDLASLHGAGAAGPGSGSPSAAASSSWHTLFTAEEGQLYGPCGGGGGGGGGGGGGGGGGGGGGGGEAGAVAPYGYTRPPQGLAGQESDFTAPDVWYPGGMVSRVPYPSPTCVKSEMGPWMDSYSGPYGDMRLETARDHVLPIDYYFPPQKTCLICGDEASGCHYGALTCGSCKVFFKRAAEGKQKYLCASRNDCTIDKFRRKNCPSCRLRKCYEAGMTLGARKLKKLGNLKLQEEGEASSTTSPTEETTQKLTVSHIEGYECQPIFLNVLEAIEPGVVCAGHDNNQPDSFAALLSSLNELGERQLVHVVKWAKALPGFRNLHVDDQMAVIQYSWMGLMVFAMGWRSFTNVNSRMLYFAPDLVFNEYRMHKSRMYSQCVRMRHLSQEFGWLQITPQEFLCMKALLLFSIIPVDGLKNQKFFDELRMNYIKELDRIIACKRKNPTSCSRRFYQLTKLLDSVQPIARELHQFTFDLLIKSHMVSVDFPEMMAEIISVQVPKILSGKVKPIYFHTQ

Test [19] is described as follows: qHTS assay to identify small molecule phospholipidosis (PLD) inducers (AID 1259344; active = well fitted curve in the direction sought with a large enough effect; an effect the other way counts as inactive or inconclusive). An outline of the steps: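 HepG2 cells grown on collagen I take up LipidTOX Red while exposed to compound for 24 h; after fixation they are imaged at 20x and pit metrics are extracted.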
The nature of test [20]: qHTS assay to identify small molecule antagonists of the estrogen receptor alpha (ER-alpha) signaling pathway using the BG1 cell line in the presence of 0.1 nM 17-beta-estradiol - cell viability counter screen (AID 1259241). Note: nearly all actives have a fitted effect of over 40% in size. An outline of the steps: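 Live-cell protease activity (CellTiter-Fluor fluorescence, 30 min) was read in the same wells after VM7Luc4E2 cells had been exposed to compounds with 0.1 nM 17beta-estradiol for 22 hr at 37C.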

Chain of Estrogen receptor (Homo sapiens) (P03372 whole entry, looked up): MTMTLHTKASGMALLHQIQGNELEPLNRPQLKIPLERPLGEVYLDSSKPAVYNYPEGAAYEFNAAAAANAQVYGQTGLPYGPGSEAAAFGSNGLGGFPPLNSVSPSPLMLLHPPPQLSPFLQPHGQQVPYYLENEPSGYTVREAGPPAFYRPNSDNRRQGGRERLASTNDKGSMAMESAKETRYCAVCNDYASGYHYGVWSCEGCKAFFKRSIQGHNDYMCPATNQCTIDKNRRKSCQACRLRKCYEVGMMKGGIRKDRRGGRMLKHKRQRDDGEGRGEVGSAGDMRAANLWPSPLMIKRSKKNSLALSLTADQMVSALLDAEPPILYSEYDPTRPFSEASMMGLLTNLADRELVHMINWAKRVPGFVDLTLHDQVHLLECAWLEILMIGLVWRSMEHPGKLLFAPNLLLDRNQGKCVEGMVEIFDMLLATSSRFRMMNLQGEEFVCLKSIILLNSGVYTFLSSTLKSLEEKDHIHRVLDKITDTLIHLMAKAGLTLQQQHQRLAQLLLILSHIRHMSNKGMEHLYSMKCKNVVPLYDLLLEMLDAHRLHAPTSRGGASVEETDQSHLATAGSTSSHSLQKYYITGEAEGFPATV

With `CCOCC(C)O` (stereo unspecified), the Potency entry in test [1], in test [2], in [5], in test [6], in test [8] and in [12] was “inactive” each time. Also, the Potency result in [14], in [15] and in test [17] was “inactive” in each case. Also, the compound was called inactive in test [3], in [4], in test [7], in test [9], in test [10] and in test [11]. Also, the outcome in test [13] and in [16] was inactive.
`C=C[Si](OC(C)=O)(OC(C)=O)OC(C)=O`: the Potency result in [1], in test [2], in [5], in [6], in test [8] and in test [18] was “inactive” throughout. In addition, the Potency result in test [12] and in [14] was “inactive” each time. The compound was called inactive in [3], in [4], in [7], in [9], in [10] and in test [11]. Besides, in test [16], the compound was called inactive. For the same compound, the Potency in test [17] is 30.6 µM (active).
As for `N[C@@H](CCC(=O)O)C(=O)O`, the Potency result in [1], in [2], in test [5], in [6], in test [8] and in test [12] was “inactive” throughout. In addition, the Potency entry in test [14], in test [15] and in test [17] was “inactive” throughout. The compound was classed as inactive in test [3], in [4], in test [7], in test [9], in [10] and in test [11]. Moreover, the call in test [19], in test [13] and in [16] was inactive.
With `CN(C)CCN(C)CCN(C)C`, the Potency entry in test [1], in test [2], in [5], in test [6], in test [8] and in test [12] was “inactive” in each case. In addition, the Potency result in test [14], in test [15] and in [17] was “inactive” throughout. Also, the call in test [3], in [4], in test [7], in [9], in test [10] and in test [11] was inactive. For the same compound, the compound was classed as inactive in test [13] and in test [16].
In the case of `CC(C)(CCC(=O)O)C(=O)O`, the Potency entry in [1], in test [2], in [5], in [6], in test [8] and in [12] was “inactive” each time. Further, the Potency result in test [14], in [15] and in [17] was “inactive” each time. The call in [3], in test [4], in test [7], in test [9], in test [10] and in [11] was inactive. The compound was called inactive in test [13].
For the compound `CC/C=C\CCOC(C)OCC` (stereo unspecified), the Potency result in test [1], in test [2], in [5], in [6], in [8] and in test [12] was “inactive” throughout. In addition, the Potency result in test [14] and in test [17] was “inactive” in each case. Further, the call in test [3], in test [4], in test [7], in test [9], in [10] and in test [16] was inactive.
As to `CC(C)COC(=O)c1ccc(N)cc1`, the Potency result in test [1], in test [2], in [5], in test [6], in [8] and in test [14] was “inactive” in each case. Moreover, the Potency result in test [15] and in test [17] was “inactive” each time. Besides, the result in test [3], in [4], in test [7], in test [9], in test [10] and in [11] was inactive. In addition, the result in test [19] and in test [16] was inactive.
In the case of `CC1=C(C/C=C(\C)CCC[C@H](C)CCC[C@H](C)CCCC(C)C)C(=O)c2ccccc2C1=O`, the Potency result in test [1], in test [2], in test [6], in [8], in test [12] and in test [14] was “inactive” each time. The Potency result in [15] and in test [17] was “inactive” throughout. The compound was classed as inactive in test [3], in [4], in test [7], in test [9], in test [20] and in test [10]. The call in [19], in test [13] and in test [16] was inactive.
